“And” between values parts separate entries of the source, which are not always exact repeats. Identical values can stand only once. More than one record can exist for a structure, and the calls need not agree. The source made the active and inactive calls. Rule for the calls: active = hit-call score of the fitted dose curve at least 0.9, where 1 is the maximum; inactive = score below 0.9.

For orientation: AC50 means the concentration giving half of the maximal activity seen.

Read-out in this assay: Cytochrome P450 (CYP1A1), CYP1A1 (gene 1543)
Description: LTEA_HepaRG_CYP1A1: Life Technologies and Expression Analysis (LTEA) Assay for Cytochrome P450 (CYP1A1) using HepaRG (AID 2283454). To be noted: mRNA level, 48 h; actives raise or lower the signal. The method, then:
LTEA_HepaRG is a cell based, multiplexed-readout assay that uses HepaRG, a human liver cell line, with measurements taken at 48 hours after chemical dosing on a 96-well plate.LTEA_HepaRG_CYP1A1 is one of 102 assay component(s) measured in the LTEA HepaRG cell culture assay. It is a marker of NR mediated metabolism.Data from the assay component LTEA_HepaRG_CYP1A1 was analyzed into 1 endpoint. This assay endpoint, LTEA_HepaRG_CYP1A1, was analyzed with bidirectional fitting relative to DMSO as the negative control and baseline of activity. Using a type of inducible reporter, measures of mRNA induction for gain or loss-of-signal activity can be used to understand regulation of transcription factor activity. To generalize the intended target to other relatable targets, this assay endpoint is annotated to the cyp intended target family, where the subfamily is xenobiotic metabolism.
A total of 1060 chemcials from the ToxCast library were tested in eight-point concentration-response experiments. Cell culture and cytotoxicity assays were conducted at Thermo Fisher Scientific's Custom Services facility (Madison, WI). A single lot of human HepaRG cells (Thermo Fisher Scientific, Frederick, MD) was used for the cell culture experiments. 96-well format collagen type I coated plates of human HepaRG cells were prepared using established methods. Briefly, cryopreserved HepaRG cells were thawed, plated at a density of approximately 100,000 cells/well in HepaRG Thaw, Plate, and General Purpose media (HPRG770, Thermo Fisher Scientific), and incubated for 48 hours. 0.5% DMSO was selected as vehicle control to balance the requisite need of DMSO in HepaRG cultures to maintain differentiation (for example, baseline metabolism, proportions of hepatocytes vs. cholangiocytes), while enabling further hepatic receptor pathway activation (for example, PXR and CAR) in response to chemical exposure. 48 hours after plating, the culture medium was replaced with HepaRG Serum-Free Incudtion Media. Cells were exposed to each test chemical in duplicate and maintained in CO2 incubators for another 48 hours. Chemical plates were thawed to room temperature and 200x concentrations of treatment groups were prepared. 8-point conentration-reponse curves were made with the highest exposure at 100 uM, followed by half-log dilutions, all in 0.5% DMSO. Each test plate contained variouse controls, induction positive controls (1mM phenobarbital), cytotoxicity positive controls ([…] aflatoxin B1), vehicle controls (0.5% DMSO), and total lysis controls (0.5% DMSO). Cell morphology images were taken using an Essen IncuCyte FLR automated microscope, with six 96-well plates imaged in about 24 minutes. Images were captured and exported and JPEG files. Spent culture media was transfered to black-well plates for the LDH assay, and remaining media was sorted at -80 C for later use. Cells were treated with RLT buffer and frozen until shipped for gene expression analysis. Total RNA was isolated from the cell suspension in 75 uL of Buffer RLT (Qiagen, Germantown, MD 20874) by Quintiles/Expression Analysis (Durham, NC) using a custom isolation procedure. Total RNA from each plate well was transferred to a preamplification plate. Fluidigm's 96.96 Dynamic ArrayTM (Fluidigm, Amsterdam, the Netherlands) technology was used for gene expression analyses by quantitative reverse transcription polymerase chain reaction (qRT-PCR, performed by Quintiles/Expression Analysis, Durham, NC)89. Standard TaqManTM Assays (Applied Biosystems/ThermoFisher Scientific, Foster City, CA) were used to assess the expression of 93 genes selected based on their selectivity and sensitivity to important hepatic receptors known to be modulated by environmental chemicals; importance in human hepatocyte functionality; and hepatotoxicity. […]
On to `COC(=O)c1ccc(I)cc1S(=O)(=O)NC(=O)Nc1nc(C)nc(OC)n1`, for which the AC50 was 62.4 µM (active).

For `O=C(c1ccccc1)C1CCCCC1`, the call was inactive.

As to `CC(=O)S[C@@H]1CC2=CC(=O)CC[C@]2(C)[C@H]2CC[C@@]3(C)[C@@H](CC[C@@]34CCC(=O)O4)[C@H]12`, the call was inactive.

In the case of `OB(O)O`, the compound was classed as inactive.

As for `CCSC(=O)N(CC(C)C)CC(C)C`, the AC50 was 50 µM (active).

For `CC(C)(C)[C@@H](O)[C@@H](Cc1ccc(Cl)cc1)n1cncn1`, the AC50 is 33.9 µM (active).

As for `C#C[C@]1(O)CC[C@H]2[C@@H]3CCC4=CC(=O)CC[C@@H]4[C@H]3CC[C@@]21CC`, the compound was classed as inactive.

Take `N[C@@H](Cc1cc(I)c(Oc2ccc(O)c(I)c2)c(I)c1)C(=O)O`: the AC50 was 0.0392 µM (active).

In the case of `COc1c(Cl)ccc(Cl)c1C(=O)O`, the call was inactive.

For the compound `S=C(S)NCCNC(=S)S.[Mn+2].[S-]C([S-])=NCCN=C([S-])[S-].[Zn+2]`, the AC50 is 116 nM (active) and 122 nM (active).

With `CCCN(CCC)C(=O)SCC`, the result was inactive.

With `CCNc1nc(N)nc(Cl)n1`, the result was inactive.

Regarding `CCC(C)OC(=O)N1CCCCC1CCO` (stereo not given), the AC50 was 64 µM (active).

As to `CC(=O)[C@H]1CC[C@H]2[C@@H]3CCC4=CC(=O)CC[C@]4(C)[C@H]3CC[C@]12C`, the AC50 is 34.6 µM (active).

`CCOC(=O)C(C)Oc1ccc(Oc2cnc3cc(Cl)ccc3n2)cc1` (stereo not given): the AC50 was 18.5 µM (active).

As for `CN(C)C(=O)Nc1ccc(Cl)c(Cl)c1`, the AC50 is 27 µM (active).

Consider `CCOC(=O)COc1cc(-n2ncc(C(F)(F)F)c(C)c2=O)c(F)cc1Cl`, for which the AC50 was 50 µM (active).

`CCCCC(CC)CN1C(=O)C2C3C=CC(C3)C2C1=O` (stereo not given): the AC50 is 12.6 µM (active).

In the case of `COC(=O)c1ccccc1C(=O)O`, the outcome was inactive.

For `CSC(=O)c1cccc2nnsc12`, the AC50 is 50 µM (active).

For the compound `CCCCC(CC)COC(=O)c1ccccc1C(=O)O` (stereo not given), the AC50 is 77.2 µM (active).

`CCCCOC(=O)C(C)Oc1ccc(Oc2ccc(C(F)(F)F)cn2)cc1` (stereo not given): the AC50 was 9.92 µM (active).

As for `CCOC(=O)C(C)Oc1ccc(Oc2nc3ccc(Cl)cc3o2)cc1` (stereo not given), the AC50 was 56.7 µM (active).

As to `CCCCOCCOCCOCc1cc2c(cc1CCC)OCO2`, the AC50 was 12.9 µM (active).

`N#CSCSc1nc2ccccc2s1`: the AC50 is 49.4 µM (active).

Turning to `c1ccc(Nc2ccccc2)cc1`, the compound was classed as inactive.

For `C=CCOC(Cn1ccnc1)c1ccc(Cl)cc1Cl` (stereo not given), the half-maximal activity concentration (AC50) was 12.1 µM (active).

As for `CC(C)CCCCCCc1ccc(O)cc1`, the AC50 was 50 µM (active).

Consider `CCOC(=O)NCCOc1ccc(Oc2ccccc2)cc1`, for which the AC50 is 50 µM (active).

On to `CC(C)(c1ccc(O)cc1)c1ccc(O)cc1`, for which the compound was called inactive and the AC50 is 11.7 µM (active).

In the case of `CCCCOC(=O)[C@@H](C)Oc1ccc(Oc2ccc(C(F)(F)F)cn2)cc1`, the AC50 was 50.2 µM (active).

Consider `CCCOC(=O)NCCCN(C)C`, for which the call was inactive.

For the compound `COC(=O)CSc1cc(N=c2sc(=O)n3n2CCCC3)c(F)cc1Cl`, the AC50 was 64.9 µM (active).

On to `O=C(O)c1ccccc1`, for which the compound was classed as inactive and the AC50 is 51.2 µM (active).

In the case of `C[C@]12CC[C@@H]3c4ccc(O)cc4C[C@@H](CCCCCCCCCS(=O)CCCC(F)(F)C(F)(F)F)[C@H]3[C@@H]1CC[C@@H]2O` (stereo not given in full), the call was inactive.

Regarding `CCCCCOC(=O)COc1cc(N2C(=O)C3=C(CCCC3)C2=O)c(F)cc1Cl`, the AC50 was 0.00329 µM (active).

`CCN(Cc1c(F)cccc1Cl)c1c([N+](=O)[O-])cc(C(F)(F)F)cc1[N+](=O)[O-]`: the AC50 is 14.8 µM (active).

Take `CC1(C)C(C=C(Cl)Cl)C1C(=O)OCc1cccc(Oc2ccccc2)c1` (stereo not given): the AC50 is 35.9 µM (active).

Values taken from PubChem BioAssay (EPA / NIEHS).
